Assay results: PubChem BioAssay AID540276 (National Center for Advancing Translational Sciences (NCATS), 2011)
The whole screen tested about 300,000 compounds, of which about 5,400 (1.8%) were called active. Roughly 28% stayed inconclusive and do not appear here. Many of the other results were omitted from the sample, so actives are more common in it than they were. Unmarked numbers belong to inactive results. Calls come from the whole dose curve; tested in HEK293 cells.

experiment: qHTS for inhibitors of binding or entry into cells for Marburg Virus; conditions: Marburg virus pseudotyped entry inhibition, cell reporter; series mostly up to 37.8 µM; activity change, negative = inhibition: at the top concentration
% is set by controls: 0 for no effect and ±100 for the full control effect; potency is the fitted concentration of half-maximal effect.

Structure (SMILES) | Potency | activity change, negative = inhibition
CC(C)c1ccc(S(=O)(=O)N2CCN(C(=O)CN3C(=O)NC(C)(c4ccccc4)C3=O)CC2)cc1 (stereo not drawn) | – | 0.605%
O=C(N/N=C/C=C/c1ccco1)c1cccs1 | – | 12.6% [at 46.1 µM]
CCOC(=O)c1ccc(N2C(=O)c3[nH]nc(-c4ccccc4)c3C2c2ccc(C(C)C)cc2)cc1 (stereo not drawn) | – | -0.0996% [at 46.1 µM]
CCCCCCCCn1c2c(c(=N)c3c1CCC3)CCCC2 | 5.01 µM (active) | –
CC1CN/C(=C\C(=O)c2ccc(Br)cc2)C(=O)N1 (stereo not drawn) | 2.24 µM (active) | –
COc1ccc(C(=O)NC2CC2)cc1OC1CCN(Cc2cnn(C)c2)CC1 | – | 21.7%
COc1cc(/C=C2\SC(=S)N(Nc3ncc(C(F)(F)F)cc3Cl)C2=O)cc(OC)c1OC | – | -9.7%
CCNC(=O)CCc1nc(-c2ccc(C(C)(C)C)cc2)no1 | 8.91 µM (active) | –
COc1ccc(N(CC(=O)N2CCOCC2)S(=O)(=O)c2ccccc2)cc1Cl | – | 16.6%
CC(NC(=O)c1cccc(S(=O)(=O)N2CCc3ccccc3C2)c1)c1ccco1 (stereo not drawn) | – | -28.7%
COc1ccc(/C=N/S(=O)(=O)c2ccccc2)cc1OC | – | -3.98% [at 14.2 µM]
O=C(NC1CCCC1)C(c1ccco1)N(C(=O)c1ccco1)c1ccc(F)cc1 (stereo not drawn) | – | -27.1% [at 46.1 µM]
Cc1cc(-c2n[nH]c(=S)n2/N=C/C(Br)=C/c2ccccc2)n[nH]1 | 10 µM (active) | –
O=C(CC(O)(C(F)(F)F)C(F)(F)F)Nc1ccc(Cl)c(Cl)c1 | 3.26 µM (active) | –
CCC(=O)Nc1cccc(NC(=O)CSc2nnc(-c3ccc(NS(C)(=O)=O)cc3)n2C)c1 | – | 9.87%
O=C(NNc1ccccc1Cl)C(O)(c1cccc(C(F)(F)F)c1)c1cccc(C(F)(F)F)c1 | 18.4 µM (active) | –
OCc1ccc(-c2ccccc2)c(-c2ccccc2)c1 | – | -2.14% [at 46.1 µM]
COc1ccc(C(=O)COC(=O)c2c(C)noc2C)cc1Cl | – | 7.27% [at 46.1 µM]
O=C(Nc1c(Br)cc2c(c1Br)Cc1cc([N+](=O)[O-])ccc1-2)C(Cl)Cl | – | 12.8%
Cc1ccc(C)c(NC(=O)COC(=O)c2nn(C)c(=O)c3ccccc23)c1 | – | 11.2%
Cc1ccc(-c2cn3cc(C)ccc3n2)cc1 | 0.316 µM (active) | –
Cc1ccc2nc(Nc3ccccc3O)nc(-c3ccccc3)c2c1 | – | 7.83%
COc1ccc(CNC(=O)C2CCN(C(=O)c3ccco3)CC2)cc1 | – | -12.6% [at 46.1 µM]

Structure (SMILES) | Potency | activity change, negative = inhibition
CCOC(=O)c1c(-c2cccc(C)c2)csc1NC(=O)c1c(-c2ccccc2)noc1C | 0.316 µM (active) | –
O=C(COC(=O)c1ccc([N+](=O)[O-])cc1Cl)NC(=O)c1ccccc1 | – | 11.8%
CN(Cc1ccccc1)C(=O)C(=O)c1cn(CC(=O)N2CCCC2)c2ccccc12 | – | 8.79% [at 46.1 µM]
O=C(Cc1cccc2ccccc12)Nc1ccc2oc(-c3ccccc3)nc2c1 | – | 22.7%
CN1CCN(c2ccc(NC(=O)c3cc(Cl)c4c(c3)OCCO4)cc2)CC1 | – | -14.5% [at 46.1 µM]
CCOC(=O)C1CCN(c2nc3ccccc3nc2[C@@H](C#N)C(=O)OC(C)C)CC1 | – | -13.5% [at 46.1 µM]
CCc1ccc(N(C(=O)c2csnn2)C(C(=O)NC2CCCCC2)c2ccncc2)cc1 (stereo not drawn) | – | 6.59% [at 46.1 µM]
Cc1cc(Br)ccc1NC(=O)CN(C)C(=O)CN1C(=O)NC2(CCCC2)C1=O | – | -2.22%
Cc1ccc(C)c(NC(=O)CN(C)C(=O)COc2ccc3ccccc3c2)c1 | – | 4.53%
COc1cccc2sc(N(CCCN(C)C)C(=O)C(c3ccccc3)c3ccccc3)nc12 | 10 µM (active) | –
O=c1c2ccccc2ncn1CCc1ccncc1 | – | 9.16%
CN1CCN(C(=O)c2cnn(-c3ccccc3)c2NC(=O)c2ccc([N+](=O)[O-])cc2)CC1 | – | 12.4% [at 46.1 µM]
O=C(Cc1cccs1)N1CCCC(c2nc(-c3ccc(S(=O)(=O)N4CCCC4)cc3)no2)C1 (stereo not drawn) | – | -24.4%
CCOC(=O)c1ccc(N2C(=O)c3n[nH]c(C)c3C2c2ccc(O)c(OC)c2)cc1 (stereo not drawn) | – | -7.6% [at 46.1 µM]
O=C(CCNS(=O)(=O)c1ccccc1)Nc1ccc(Cl)cc1C(=O)c1ccccc1 | 8.91 µM (active) | –
Cc1ccc2c(c1)N(CC(=O)NCC1CCCO1)C(=O)CO2 (stereo not drawn) | – | 1.4% [at 46.1 µM]
Cc1cc(C)cc(NC(=O)CCN2C(=O)c3ccccc3C2=O)c1 | – | -3.01% [at 46.1 µM]
CCN1CCN(Cc2c(O)ccc3oc(C)c(C(=O)Nc4ccc(C)cc4C)c23)CC1 | – | 10.7% [at 46.1 µM]
CCOc1ccc(S(=O)(=O)N2CCN(C(=S)NCC3CCCO3)CC2)cc1 (stereo not drawn) | – | 22.4% [at 46.1 µM]
Cc1ccc(-c2cc(C(=O)N/N=C/C=C/c3ccco3)c3ccccc3n2)cc1C | 2.51 µM (active) | –
CCCn1nc(NS(=O)(=O)c2ccc(F)cc2)c2cc3ccccc3nc21 | – | -1.54% [at 46.1 µM]
CC(C)c1ccc(-c2noc(C3CCCN(S(C)(=O)=O)C3)n2)cc1 (stereo not drawn) | – | -30.6%
COc1cc(OC)cc(-c2c(-c3cccs3)c3cc(-c4ccc(OC)cc4F)ccc3n2C)c1 | – | -2.74%

Structure (SMILES) | Potency | activity change, negative = inhibition
CCc1ccc2oc(-c3ccc(N)cc3)nc2c1 | 5.17 µM (active) | –
NC(CSC1(c2ccccc2)c2ccccc2-c2ccccc21)C(=O)O (stereo not drawn) | – | 12%
COc1ccc(C(=O)O)cc1S(=O)(=O)NC1CCN(Cc2ccccc2)CC1 | – | -1.19%
Cc1cc(-c2nnc(SCC(=O)Nc3ccc(F)cc3)n2N)n[nH]1 | – | 16.2% [at 46.1 µM]
CC(C)c1ccc(Cn2c(COc3ccccc3)nc3ccccc32)cc1 | – | -19.3% [at 46.1 µM]
Cc1ccc(NC(=O)COc2coc(CN3CCc4ccccc4C3)cc2=O)cc1Cl | – | 13.1%
CCOC(=O)C1=C(c2ccccc2)Nc2ncnn2C1c1ccc(Cl)cc1 (stereo not drawn) | – | 4.14% [at 46.1 µM]
O=C(CCC1CCCN(C(=O)c2ccc(F)c(F)c2)C1)N1CCN(c2ccccn2)CC1 (stereo not drawn) | – | -24.9%
CC(C)(C)S(=O)(=O)c1ccccc1-c1noc(-c2ccccc2)c1C(N)=O | – | 3.72% [at 46.1 µM]
COc1ccc(-c2nn(-c3ccccc3)cc2/C=N/Nc2ccccn2)cc1OC | 13 µM (active) | –
CN(C)c1ccc(CNC23CN4CN(CN(C4)C2)C3)cc1 | – | 5.15% [at 46.1 µM]
COc1cc(C=NNC(=O)c2cccnc2)ccc1OC(=O)c1ccccc1F | – | 0.992%
Cc1cc(Nc2ccccc2)nc(N)n1 | – | 3%
COc1cc2[nH]c(=S)n(Cc3ccc(C)o3)c(=O)c2cc1OC | – | -7.92%
O=C1C=C(NS(=O)(=O)c2ccccc2)C(=O)c2ccccc21 | – | -2.09% [at 46.1 µM]
COCCN(CCOC)C(=S)Nc1ccccc1Cl | – | -0.33% [at 46.1 µM]
COc1ccc(OC)c(NC(=O)CN2CCN(C(=O)c3ccco3)CC2)c1 | – | 10.5%
COc1ccc(CNC(=O)c2cc3c(=O)[nH]c4ccc(C)cc4c3s2)c(OC)c1 | – | -18.7% [at 46.1 µM]
CCc1nnc(NC(=O)C2CCN(C(=O)c3ccccc3C)CC2)s1 | – | 4.28%
O=C1NC(=O)C(CCc2ccccc2)(c2ccccc2)N1 (stereo not drawn) | – | -23.1%
Cc1cc(C)c(S(=O)(=O)N2CCCC2CNC(=O)c2ccc3c(c2)OCO3)c(C)c1 (stereo not drawn) | – | 17.5%
CC(C)(C)c1ccc(Cn2nnc3c(=O)[nH]c(C4CCCN(C(=O)c5ccco5)C4)nc32)cc1 (stereo not drawn) | 10 µM (active) | –
